PubChem BioAssay AID686978 (National Center for Advancing Translational Sciences (NCATS), 2013)
Screen size: about 420,000 compounds; about 64,000 (15%) were called active. About 27% were inconclusive and are not listed. The list is a sample of the results. A number with no mark means an inactive call. The call rests on the fitted dose curve; in most records, active means well fitted inhibition curve with a large enough effect; inconclusive means small, poorly fitted or top-dose-only effect; inactive means flat fitted curve, though single readings scatter.

Assay: qHTS for Inhibitors of human tyrosyl-DNA phosphodiesterase 1 (TDP1): qHTS in cells in absence of CPT; further: nearly all actives have a fitted effect of over 55% in size
Settings: DT40 Tdp1-/- hTDP1 cells, no CPT, ATP luminescence, 48 h; activity change, negative = growth inhibition: at 46.2 µM (top of the series)
Outline: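 DT40 Tdp1-/-;hTDP1 cells, no CPT (DMSO vehicle only), 400 cells/well; compounds pin-transferred; ≥48 hr, 37 °C; CellTiter-Glo 30 min RT dark, luminescence read.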
On the % scale 0 is the no-effect control and ±100 the full control effect; potency means the concentration at half of the fitted maximal effect.

**Q.** For `O=[N+]([O-])c1ccc(N2CCN(c3ccc(O)cc3)CC2)c(Cl)c1`, which Potency is on record?
**A.** 13 µM (active)

**Q.** For `O=C1/C(=C\c2cccnc2)CN(Cc2ccccc2)C/C1=C\c1cccnc1`, which Potency is on record?
**A.** 1.64 µM (active)

**Q.** With `Cn1c(=O)c2c(SCC(=O)NCC3CCCO3)nc(CC(C)(C)C)nc2n(C)c1=O` (configuration not stated) as the compound, how does the “activity change, negative = growth inhibition” value read?
**A.** -1.92%

**Q.** For `CCOC(=O)CNC(=O)CSc1ncccc1-c1nc2ccccc2[nH]1`, which “activity change, negative = growth inhibition” value is on record?
**A.** -6.06%

**Q.** With `COc1cc(C2/C(=C(\O)c3ccc4c(c3)CC(C)O4)C(=O)C(=O)N2c2nnc(C)s2)cc(OC)c1OC` (configuration not stated) as the compound, how does the “activity change, negative = growth inhibition” value read?
**A.** 11.4%

**Q.** With `O=C(Nc1ccc(Cl)cc1)C1Cc2c(-c3ccc4c(c3)OCO4)ccnc2O1` (configuration not stated) as the compound, how does the Potency read?
**A.** 20.6 µM (active)

**Q.** For `CCOCCCNC(=S)Nc1ccc2nc(N3CCN(CC)CC3)cc(C)c2c1`, which “activity change, negative = growth inhibition” value is on record?
**A.** -3.03%

**Q.** Which “activity change, negative = growth inhibition” value does the source give for `COc1ccc(CCNCC(O)Cn2ccc3ccccc32)cc1OC` (configuration not stated) here?
**A.** -22%

**Q.** With `COc1ccccc1N1CCN(C(=O)c2ccc(NC3=NC4CS(=O)(=O)CC4S3)cc2)CC1` (configuration not stated) as the compound, how does the “activity change, negative = growth inhibition” value read?
**A.** -10.6%

**Q.** With `Cc1nn(Cc2ccccc2)c(C)c1CNC(=O)c1ccc(F)c(S(=O)(=O)N2CCOCC2)c1` as the compound, how does the “activity change, negative = growth inhibition” value read?
**A.** -29.9%

**Q.** With `CN1CCNC(=O)C1CC(=O)N1CC=C(c2ccc(F)cc2)CC1` (configuration not stated) as the compound, how does the “activity change, negative = growth inhibition” value read?
**A.** 3.99%

**Q.** Which “activity change, negative = growth inhibition” value does the source give for `Cc1cccc(N=C2SC(C)CN2C(=O)CN2C(=O)NC3(CCCC3)C2=O)c1` (configuration not stated) here?
**A.** -6.89%

**Q.** With `CCSc1ccccc1C(=O)NCc1ccc(OC)cc1` as the compound, how does the “activity change, negative = growth inhibition” value read?
**A.** -8.91%

**Q.** Which “activity change, negative = growth inhibition” value does the source give for `COc1ccc2c(Cl)c(C(=O)NCc3ccco3)sc2c1` here?
**A.** -25.1%

**Q.** Which “activity change, negative = growth inhibition” value does the source give for `COC(=O)CNC(=O)c1cc(-c2ccncc2)nc2ccccc12` here?
**A.** -24.2%

**Q.** For `O=C(Cc1ccc(-n2c(=O)c3sccc3n(Cc3ccc(F)cc3)c2=O)cc1)NCc1ccco1`, which Potency is on record?
**A.** 18.4 µM (active)

**Q.** Which Potency does the source give for `CCC(C)N(c1ccc(/C=C/c2ccnc3ccccc23)cc1)C(C)CC` (configuration not stated) here?
**A.** 4.47 µM (active)

**Q.** With `O=C(NCCN1CCOCC1)/C(=C/c1ccc(F)cc1)NC(=O)c1ccccc1` as the compound, how does the “activity change, negative = growth inhibition” value read?
**A.** -11.9%

**Q.** Which “activity change, negative = growth inhibition” value does the source give for `COc1ccc(CCNc2nc3c(-c4cccc(F)c4)nnn3c3ccccc23)cc1OC` here?
**A.** -25.8%

**Q.** With `COc1ccc(CCN2C(=O)C3CC=C(C)CC3C2=O)cc1OC` (configuration not stated) as the compound, how does the “activity change, negative = growth inhibition” value read?
**A.** -29.3%

**Q.** For `COc1cccc(C(=O)N2CCCC(CCC(=O)NCc3ccc(F)c(F)c3)C2)c1` (configuration not stated), which “activity change, negative = growth inhibition” value is on record?
**A.** -58.6%

**Q.** With `CCOC(=O)c1cc(-c2sc(NC(=O)c3ccccc3)nc2C)n(-c2ccc(Br)cc2)n1` as the compound, how does the Potency read?
**A.** 25.9 µM (active)

**Q.** Which Potency does the source give for `O=[N+]([O-])c1ccc(/C=C/c2ccc3cccnc3c2)cc1` here?
**A.** 10 µM (active)

**Q.** For `Cc1ccc(OCCCC(=O)Nc2ccc(N3CCOCC3)cc2)cc1`, which “activity change, negative = growth inhibition” value is on record?
**A.** -18.3%

**Q.** With `CN(C(=O)CSc1nnc(C2CC2)n1C)C1CCCc2ccccc21` (configuration not stated) as the compound, how does the “activity change, negative = growth inhibition” value read?
**A.** 6.04%

**Q.** Which Potency does the source give for `FC(F)(F)c1cccc(Nc2ncnc3ccccc23)c1` here?
**A.** 18.4 µM (active)

**Q.** With `Cc1ccc(-n2ncc3c(=O)n(Cc4cccc(C(F)(F)F)c4)cnc32)cc1C` as the compound, how does the “activity change, negative = growth inhibition” value read?
**A.** -16.6%

**Q.** Which Potency does the source give for `CCOC(=O)N1CCN(C(=O)c2ccc(CN(c3ccc(C)c(C)c3)S(C)(=O)=O)cc2)CC1` here?
**A.** 23.1 µM (active)

**Q.** With `Clc1ccc(-n2nnnc2CN2CCCCC2)cc1Cl` as the compound, how does the “activity change, negative = growth inhibition” value read?
**A.** -20.1%

**Q.** Which “activity change, negative = growth inhibition” value does the source give for `CC(C)NC(=O)Nc1cccc2c1O[C@H](CN(C)S(=O)(=O)c1cccs1)[C@@H](C)CN([C@H](C)CO)C2=O` here?
**A.** -28.3%

**Q.** For `C=CCSC1=C(C#N)C(c2cc(Br)c(O)c(OC)c2)CC(=O)N1` (configuration not stated), which “activity change, negative = growth inhibition” value is on record?
**A.** -1.88%

**Q.** For `CN(Cc1c(F)cccc1Cl)S(=O)(=O)c1cccs1`, which “activity change, negative = growth inhibition” value is on record?
**A.** -16%

**Q.** For `Cc1cc(C)c2c3c(sc2n1)C(c1ccccc1)C(C#N)=C(N)O3` (configuration not stated), which “activity change, negative = growth inhibition” value is on record?
**A.** -23%

**Q.** For `CCOc1cc(C(=O)O)ccc1OCCOc1ccccc1`, which “activity change, negative = growth inhibition” value is on record?
**A.** 1.62%

**Q.** Which “activity change, negative = growth inhibition” value does the source give for `COC(=O)Cc1c(O)ccn(Cc2cccc(C(F)(F)F)c2)c1=O` here?
**A.** -26%

**Q.** Which “activity change, negative = growth inhibition” value does the source give for `Cc1nn(C)c(Cl)c1CN1CCC(n2nccc2NC(=O)C2CCCC2)CC1` here?
**A.** 11.6%

**Q.** Which Potency does the source give for `CCCN(CCC)S(=O)(=O)c1ccc(C(=O)Nc2sc3c(c2C(=O)OC)CCN(CC)C3)cc1` here?
**A.** 20.6 µM (active)

**Q.** Which “activity change, negative = growth inhibition” value does the source give for `COc1cc(OC)cc(-c2nc3nc(C)c(CCC(=O)Nc4ccc(C)cc4)c(C)n3n2)c1` here?
**A.** -28.1%

**Q.** With `Cc1nc2ccccc2cc1OCc1ccc(F)cc1` as the compound, how does the Potency read?
**A.** 11.6 µM (active)

**Q.** With `COc1cccc(/C=N/NC(=O)C(=O)N2CCCC2)c1` as the compound, how does the “activity change, negative = growth inhibition” value read?
**A.** -4.99%

**Q.** For `CCOC(=O)c1nc(C)n(-c2ccc(Cl)cc2Cl)n1`, which “activity change, negative = growth inhibition” value is on record?
**A.** -12.1%

**Q.** With `COc1cc(/C=N/n2c(C)n[nH]c2=S)ccc1OCc1ccccc1` as the compound, how does the “activity change, negative = growth inhibition” value read?
**A.** -8.69%

**Q.** For `CCc1ccc(-c2cc(C)no2)cc1S(=O)(=O)NCCc1ccc(S(N)(=O)=O)cc1`, which “activity change, negative = growth inhibition” value is on record?
**A.** -19.4%

**Q.** With `O=C(NCCCN1CCOCC1)c1cc(-c2cccc(O)c2)on1` as the compound, how does the “activity change, negative = growth inhibition” value read?
**A.** -18.6%

**Q.** Which “activity change, negative = growth inhibition” value does the source give for `CCOC(=O)c1ccccc1NC(=O)CSc1nc2ccccc2c(=O)[nH]1` here?
**A.** -14%

**Q.** For `C=CCn1c(SCC(=O)CC(=O)OCC)nc2cc(C(=O)N3CCC(C(N)=O)CC3)ccc2c1=O`, which “activity change, negative = growth inhibition” value is on record?
**A.** -17.2%

**Q.** With `COc1ccc(S(=O)(=O)N2CCN(CC(=O)N3CCNC3=O)CC2)cc1OC` as the compound, how does the “activity change, negative = growth inhibition” value read?
**A.** -5.83%

**Q.** Which “activity change, negative = growth inhibition” value does the source give for `COC(=O)C(C)NC(=O)COc1ccc2ccccc2c1` (configuration not stated) here?
**A.** -13.9%

**Q.** With `Cc1cc(C)cc(C(=O)OCC(=O)NCCNC(=O)COC(=O)c2cc(C)cc(C)c2)c1` as the compound, how does the “activity change, negative = growth inhibition” value read?
**A.** -4.36%

**Q.** For `O=C(COC(=O)COc1cccc(F)c1)NCC1CCCCC1`, which “activity change, negative = growth inhibition” value is on record?
**A.** 0.989%

**Q.** With `CNC(=S)N1N=C(c2ccccc2)CC1c1ccc(Br)cc1` (configuration not stated) as the compound, how does the “activity change, negative = growth inhibition” value read?
**A.** -23%

**Q.** For `Cc1ccc(C(=O)CC2(O)C(=O)N(CCc3ccccc3)c3ccc(Br)cc32)cc1` (configuration not stated), which Potency is on record?
**A.** 16.4 µM (active)
